Activity calls are given as the source filed them.
Legend:
[1] = small molecules captured by biotinylated probe aFSTL3 – biochemical, small-molecule microarray, fluorescence 635/667, stem cell growth factor project, primary screen (AID 1064); conditions: higher = more signal;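 note: measures binding of the biotinylated anti-FSTL3 antibody to printed compounds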
[2] = binders from COS7 lysate, DM2A8 probe, primary screen, torsin A project, cell lysate, small-molecule microarray, fluorescence 635/667 (AID 1065); conditions: higher = more signal, COS7 lysate expressing mutant human TOR1A
[3] = small molecules captured by biotinylated probe aFGF2 – biochemical, small-molecule microarray, fluorescence 635/667, stem cell growth factor project, primary screen (AID 1067); conditions: higher = more signal;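 note: measures binding of biotinylated aFGF2 protein to printed compounds on slides; z-score merges feature fluorescence and signal-to-noise across triplicate slides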
[4] = small molecules captured by biotinylated probe aFGF10 – biochemical, small-molecule microarray, fluorescence 635/667, stem cell growth factor project, primary screen (AID 1071); conditions: higher = more signal;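 note: score merges 667 nm spot intensity and signal to noise from triplicate slides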
[5] = target: Neurogenic locus notch homolog protein 2 (Homo sapiens) (UniProt Q04721); assay: small molecules binding Notch2 protein – biochemical, small-molecule microarray, 635 nm fluorescence, stem cell growth factors, primary screen (AID 1073); conditions: higher = more signal
[6] = target: Pro-neuregulin-1, membrane-bound isoform (Homo sapiens) (UniProt Q02297); assay: small molecules binding neuregulin-1 protein – biochemical, small-molecule microarray, fluorescence 635/667, psychiatric disease protein project, primary screen (AID 1075); conditions: NRG1 binding, 635 nm fluorescence, higher = more signal;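 note: score combines 667 nm spot fluorescence with signal to noise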
[7] = test system: Neuregulin-1 EGF-like domain; assay: small molecules binding NRG1 EGF domain – biochemical, small-molecule microarray, 635 nm fluorescence, primary screen (AID 1081); conditions: higher = more signal;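 note: binding of the protein to compounds printed on small-molecule microarray slides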
[8] = FRG1 expression reporter modulators in myotubes – cell-based, C2C12 myotubes, firefly/Renilla luciferase, luminescence, FRG1 inhibition for FSHD, primary screen (AID 1084); conditions: FRG1 promoter luciferase, higher = more signal, called active from +8 up or from −8 down
[9] = small molecules captured by biotinylated probe aFST – biochemical, small-molecule microarray, fluorescence 635/667, stem cell growth factor project, primary screen (AID 1086); conditions: higher = more signal;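 note: score merges 667 nm fluorescence with signal-to-noise of each printed compound spot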
[10] = binders of probe aHhip on microarray, primary screen, stem cell growth factor project, biochemical, small-molecule microarray, fluorescence 635/667 (AID 1087); conditions: higher = more signal;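 note: score merges spot fluorescence at 667nm with spot signal to noise ratio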
[11] = test system: PRMT1 (protein arginine N-methyltransferase 1); assay: small molecules binding arginine methyltransferase PRMT1 – biochemical, small-molecule microarray, 635 nm fluorescence, primary screen (AID 1088); conditions: higher = more signal;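 note: binding of Prmt1 protein to compounds spotted on small-molecule microarray slides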
[12] = growth effects on S. cerevisiae YJM789 – YJM789 clinical isolate, OD600, 24 h, basal, primary screen (AID 1089); conditions: higher = more signal, called active from +8 up or from −8 down;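 note: growth of clinical yeast isolate S. cerevisiae YJM 789 seeded 1000 cells per well; test concentration not given here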
[13] = S. pombe growth modifiers, basal conditions – strain 972, OD600, 24 h, no modulator, primary screen (AID 1090);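 note: basal condition with compound alone and no growth modifier present; test concentration not given here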; conditions: S. pombe 972 growth, higher = more signal, called active from +8 up or from −8 down
[14] = budding yeast growth modifiers under rapamycin – strain BY4716, OD600, 96 h, primary screen (AID 1091); note: test concentration not given here; conditions: S. cerevisiae BY4716 + rapamycin, higher = more signal, called active from +8 up or from −8 down
[15] = target: Torsin-1A-interacting protein 2 (Homo sapiens) (UniProt Q8NFQ8); assay: small molecules binding lysate-expressed LULL1 – cell lysate, human LULL1 lysate, 635/667 nm fluorescence, primary screen (AID 1092); conditions: small-molecule microarray, hLULL1 lysate binding, 635 nm fluorescence; higher = more signal;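 note: probe is lysate of COS7 cells overexpressing human LULL1; score merges per-feature 667 nm fluorescence with signal-to-noise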
[16] = optical density change of DRC41 E. coli – strain DRC41, OD650, 24 h, E. coli filamentation project, primary screen (AID 1093);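 note: MC1000 strain lacking acrAB efflux and sulA so SOS filamentation is blocked; test concentration not given here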; conditions: E. coli DRC41 growth, higher = more signal, called active from +8 up or from −8 down
[17] = probe aLefty2 binding to arrayed compounds – biochemical, biotinylated probe, 635/667 nm fluorescence, primary screen (AID 1094); conditions: small-molecule microarray, higher = more signal;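 note: score merges spot fluorescence near 667 nm with spot signal-to-noise ratio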
[18] = test system: Noggin (protein binding on small-molecule microarray); assay: small molecules binding Noggin protein – biochemical, 635/667 nm fluorescence, primary screen (AID 1095); conditions: 635 nm fluorescence, higher = more signal;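 note: score merges 667 nm feature fluorescence with signal to noise over triplicate slides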
[19] = target: Neurogenic locus notch homolog protein 3 (Homo sapiens) (UniProt Q9UM47); assay: small molecules binding NOTCH3 protein – biochemical, 635/667 nm fluorescence, primary screen (AID 1096); conditions: small-molecule microarray, 635 nm fluorescence, higher = more signal
[20] = probe aEGFR binding to arrayed compounds – biochemical, biotinylated probe, 635/667 nm fluorescence, primary screen (AID 1097); conditions: small-molecule microarray, higher = more signal;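 note: probe is a biotinylated anti-EGFR antibody binding compounds printed on slides; score combines fluorescence near 667 nm and signal to noise of each spot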

Sequence of Pro-neuregulin-1, membrane-bound isoform (Homo sapiens) (Q02297 whole entry, looked up, the tested form may be a part, canonical isoform): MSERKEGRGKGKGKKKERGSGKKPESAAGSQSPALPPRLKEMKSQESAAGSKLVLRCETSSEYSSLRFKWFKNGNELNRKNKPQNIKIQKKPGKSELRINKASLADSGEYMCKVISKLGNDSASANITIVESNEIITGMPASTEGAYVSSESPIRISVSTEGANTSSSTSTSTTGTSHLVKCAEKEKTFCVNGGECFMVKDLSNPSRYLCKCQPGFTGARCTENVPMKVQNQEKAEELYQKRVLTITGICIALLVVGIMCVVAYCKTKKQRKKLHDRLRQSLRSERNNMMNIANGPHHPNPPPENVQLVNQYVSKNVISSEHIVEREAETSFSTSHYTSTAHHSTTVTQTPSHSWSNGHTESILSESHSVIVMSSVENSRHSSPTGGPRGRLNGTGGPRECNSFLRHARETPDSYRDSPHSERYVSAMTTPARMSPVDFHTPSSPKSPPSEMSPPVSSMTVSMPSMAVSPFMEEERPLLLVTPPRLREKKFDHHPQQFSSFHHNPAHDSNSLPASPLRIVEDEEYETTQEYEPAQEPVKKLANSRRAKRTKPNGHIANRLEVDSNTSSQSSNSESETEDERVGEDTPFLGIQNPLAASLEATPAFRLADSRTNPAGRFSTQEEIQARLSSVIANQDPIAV
Sequence of Neurogenic locus notch homolog protein 2 (Homo sapiens) (Q04721 whole entry, looked up, canonical isoform): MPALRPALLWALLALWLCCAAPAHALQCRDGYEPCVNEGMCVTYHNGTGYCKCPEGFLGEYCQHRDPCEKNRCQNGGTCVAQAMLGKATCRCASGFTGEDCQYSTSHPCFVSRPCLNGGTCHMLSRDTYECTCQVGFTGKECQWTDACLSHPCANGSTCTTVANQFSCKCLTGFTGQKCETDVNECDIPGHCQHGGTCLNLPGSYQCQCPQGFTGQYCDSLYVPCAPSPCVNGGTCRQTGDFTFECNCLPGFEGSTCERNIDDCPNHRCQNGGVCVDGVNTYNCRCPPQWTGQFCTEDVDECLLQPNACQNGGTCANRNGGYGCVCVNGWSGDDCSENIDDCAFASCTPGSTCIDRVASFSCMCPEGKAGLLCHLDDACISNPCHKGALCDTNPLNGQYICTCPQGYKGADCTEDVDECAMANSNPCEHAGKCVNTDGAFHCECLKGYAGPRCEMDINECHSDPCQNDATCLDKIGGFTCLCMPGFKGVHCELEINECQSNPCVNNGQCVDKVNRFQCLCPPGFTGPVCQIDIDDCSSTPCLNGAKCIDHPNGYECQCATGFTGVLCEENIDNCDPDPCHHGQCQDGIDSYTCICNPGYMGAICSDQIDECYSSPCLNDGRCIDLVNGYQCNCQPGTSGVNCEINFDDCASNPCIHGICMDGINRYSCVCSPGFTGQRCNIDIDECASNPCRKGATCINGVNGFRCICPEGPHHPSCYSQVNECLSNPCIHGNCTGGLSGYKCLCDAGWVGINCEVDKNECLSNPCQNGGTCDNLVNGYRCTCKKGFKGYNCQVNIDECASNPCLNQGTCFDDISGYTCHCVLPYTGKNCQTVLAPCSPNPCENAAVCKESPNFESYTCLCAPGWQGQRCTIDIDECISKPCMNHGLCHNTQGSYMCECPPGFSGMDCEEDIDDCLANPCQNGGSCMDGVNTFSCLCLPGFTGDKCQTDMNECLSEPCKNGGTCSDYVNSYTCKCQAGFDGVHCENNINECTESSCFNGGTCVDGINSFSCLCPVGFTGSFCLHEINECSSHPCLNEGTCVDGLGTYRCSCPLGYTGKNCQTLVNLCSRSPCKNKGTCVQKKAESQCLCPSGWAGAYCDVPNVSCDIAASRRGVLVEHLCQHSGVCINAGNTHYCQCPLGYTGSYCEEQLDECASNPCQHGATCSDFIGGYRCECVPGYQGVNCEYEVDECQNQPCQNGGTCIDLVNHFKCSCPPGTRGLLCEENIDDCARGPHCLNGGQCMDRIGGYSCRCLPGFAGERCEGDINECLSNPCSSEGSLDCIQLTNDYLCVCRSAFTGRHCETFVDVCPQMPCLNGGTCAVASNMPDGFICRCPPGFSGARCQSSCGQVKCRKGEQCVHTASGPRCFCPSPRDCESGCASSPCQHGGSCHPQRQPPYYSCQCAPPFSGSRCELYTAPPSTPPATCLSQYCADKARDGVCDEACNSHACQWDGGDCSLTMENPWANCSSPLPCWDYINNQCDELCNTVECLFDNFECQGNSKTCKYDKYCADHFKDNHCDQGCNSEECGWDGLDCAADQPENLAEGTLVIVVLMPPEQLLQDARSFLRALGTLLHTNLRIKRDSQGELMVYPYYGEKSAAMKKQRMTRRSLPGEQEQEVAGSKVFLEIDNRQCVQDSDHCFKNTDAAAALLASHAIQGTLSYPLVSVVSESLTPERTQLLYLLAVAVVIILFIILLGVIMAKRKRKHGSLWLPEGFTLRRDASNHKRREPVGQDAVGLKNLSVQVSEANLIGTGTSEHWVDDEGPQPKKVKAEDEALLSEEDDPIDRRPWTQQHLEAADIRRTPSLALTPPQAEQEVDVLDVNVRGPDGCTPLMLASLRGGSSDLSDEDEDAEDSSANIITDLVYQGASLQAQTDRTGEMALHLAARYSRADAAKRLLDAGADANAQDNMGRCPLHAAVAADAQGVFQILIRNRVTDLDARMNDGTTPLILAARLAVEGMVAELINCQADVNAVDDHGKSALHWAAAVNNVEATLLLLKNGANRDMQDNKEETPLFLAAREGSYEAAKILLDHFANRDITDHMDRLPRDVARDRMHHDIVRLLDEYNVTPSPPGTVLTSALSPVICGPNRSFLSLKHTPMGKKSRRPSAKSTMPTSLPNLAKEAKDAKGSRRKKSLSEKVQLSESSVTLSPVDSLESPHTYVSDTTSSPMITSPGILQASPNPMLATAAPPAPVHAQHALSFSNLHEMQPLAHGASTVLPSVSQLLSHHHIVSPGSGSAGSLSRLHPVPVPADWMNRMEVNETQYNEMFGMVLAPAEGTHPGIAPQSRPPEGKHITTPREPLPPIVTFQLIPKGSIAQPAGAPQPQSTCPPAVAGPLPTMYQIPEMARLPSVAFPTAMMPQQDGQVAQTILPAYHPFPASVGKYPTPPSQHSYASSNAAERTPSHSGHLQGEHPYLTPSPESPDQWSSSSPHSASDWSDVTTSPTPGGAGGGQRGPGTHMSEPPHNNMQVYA
Sequence of Torsin-1A-interacting protein 2 (Homo sapiens) (Q8NFQ8 whole entry, looked up): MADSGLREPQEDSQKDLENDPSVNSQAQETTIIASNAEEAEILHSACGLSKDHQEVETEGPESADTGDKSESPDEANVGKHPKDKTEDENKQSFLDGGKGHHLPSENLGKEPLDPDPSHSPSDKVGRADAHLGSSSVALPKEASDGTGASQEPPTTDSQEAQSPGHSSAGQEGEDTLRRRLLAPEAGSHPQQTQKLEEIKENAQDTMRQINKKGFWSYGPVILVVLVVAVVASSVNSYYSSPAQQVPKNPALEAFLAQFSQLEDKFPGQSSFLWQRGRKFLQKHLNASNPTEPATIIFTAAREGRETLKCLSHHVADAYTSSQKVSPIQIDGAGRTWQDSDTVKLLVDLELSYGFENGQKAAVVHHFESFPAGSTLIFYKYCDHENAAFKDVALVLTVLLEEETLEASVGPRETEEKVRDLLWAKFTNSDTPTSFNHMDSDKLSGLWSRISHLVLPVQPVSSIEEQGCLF

Structure (SMILES): C[C@@H]1CC[C@H]2C(=O)N3CCC[C@H]3C(=O)N2[C@H]1c1ccc(Br)cc1
- composite z-score [1]: -0.162
- composite z-score [2]: 0.0769
- composite z-score [3]: -0.11
- composite z-score [4]: -0.121
- composite z-score [5]: -0.829
- composite z-score [6]: -0.267
- composite z-score [7]: 0.0421
- z-score [8]: -0.228 (inactive)
- composite z-score [9]: -0.0423
- composite z-score [10]: 0.0274
- composite z-score [11]: -0.455
- z-score [12]: 0.233 (inactive)
- z-score [13]: -0.228 (inactive)
- z-score [14]: -0.0146 (inactive)
- composite z-score [15]: 0.178
- z-score [16]: 0.784 (inactive)
- composite z-score [17]: -0.207
- composite z-score [18]: 0.49
- composite z-score [19]: -0.383
- composite z-score [20]: -0.166

Structure (SMILES): COCCOC(=O)N1C(=O)[C@@]2(c3cc(C#CCNC(N)=O)ccc31)[C@H](c1ccc(OCCO)cc1)N1[C@H](c3ccccc3)[C@H](c3ccccc3)OC(=O)[C@H]1[C@@H]2C(=O)Nc1nc2ccccc2s1
- composite z-score [1]: 1.02
- composite z-score [2]: 0.208
- composite z-score [3]: -0.0399
- composite z-score [4]: 0.371
- composite z-score [5]: -0.97
- composite z-score [6]: 0.396
- composite z-score [7]: -0.757
- z-score [8]: 3.98 (inactive)
- composite z-score [9]: 0.98
- composite z-score [10]: 0.136
- composite z-score [11]: 0.75
- z-score [12]: 1.55 (inactive)
- z-score [13]: 1.11 (inactive)
- z-score [14]: 3.55 (inactive)
- composite z-score [15]: 0.376
- z-score [16]: 2.56 (inactive)
- composite z-score [17]: 0.162
- composite z-score [18]: 0.895
- composite z-score [19]: 0.865
- composite z-score [20]: 0.0894

Structure (SMILES): C=CCNC(=O)[C@H]1[C@@H]2C(=O)O[C@@H](c3ccccc3)[C@@H](c3ccccc3)N2[C@@H](c2ccc(O)cc2)[C@]12C(=O)Nc1ccc(C#CCNC(N)=O)cc12
- composite z-score [1]: 0.587
- composite z-score [2]: -0.0883
- composite z-score [3]: -0.128
- composite z-score [4]: -0.608
- composite z-score [5]: -1.11
- composite z-score [6]: 1.07
- composite z-score [7]: 0.858
- z-score [8]: -0.477 (inactive)
- composite z-score [9]: -0.526
- composite z-score [10]: -0.21
- composite z-score [11]: 0.0982
- z-score [12]: -0.396 (inactive)
- z-score [13]: -0.37 (inactive)
- z-score [14]: 0.402 (inactive)
- composite z-score [15]: 1.87
- z-score [16]: 2.18 (inactive)
- composite z-score [17]: -0.282
- composite z-score [18]: -0.643
- composite z-score [19]: -1.01
- composite z-score [20]: -0.216

Structure (SMILES): CCCC=C(CCC)[C@@H](NS(=O)(=O)c1cccc(C(F)(F)F)c1)c1ccc(C(=O)OC)cc1
- composite z-score [1]: 2.23
- composite z-score [2]: 0.131
- composite z-score [3]: 0.731
- composite z-score [4]: -0.0446
- composite z-score [5]: 0.318
- composite z-score [6]: -0.0702
- composite z-score [7]: 0.53
- z-score [8]: 2.49 (inactive)
- composite z-score [9]: 2.13
- composite z-score [10]: 0.171
- composite z-score [11]: 0.133
- z-score [12]: 0.483 (inactive)
- z-score [13]: 0.441 (inactive)
- z-score [14]: -0.182 (inactive)
- composite z-score [15]: 0.468
- z-score [16]: -0.228 (inactive)
- composite z-score [17]: 1.06
- composite z-score [18]: 1.3
- composite z-score [19]: 0.0083
- composite z-score [20]: 0.912

Structure (SMILES): C#CCCCON=C1C[C@@H](O)[C@@H](O)[C@@H]2[C@@H]3C(=O)N(Cc4ccc5c(c4)OCO5)C(=O)[C@@H]3CC[C@H]12
- composite z-score [1]: -0.264
- composite z-score [2]: 0.933
- composite z-score [3]: -0.0533
- composite z-score [4]: 0.716
- composite z-score [5]: 0.624
- composite z-score [6]: 0.662
- composite z-score [7]: 0.695
- z-score [8]: 0.523 (inactive)
- composite z-score [9]: -0.0042
- composite z-score [10]: -0.342
- composite z-score [11]: 1.01
- z-score [12]: -0.216 (inactive)
- z-score [13]: 0.518 (inactive)
- z-score [14]: -0.257 (inactive)
- composite z-score [15]: 2.79
- z-score [16]: 0.523 (inactive)
- composite z-score [17]: -0.0835
- composite z-score [18]: 1.66
- composite z-score [19]: 0.513
- composite z-score [20]: -0.02

— PubChem BioAssay
